Results published in PubChem BioAssay (EPA / NIEHS).
Several values for one entry are separate records, joined by “and”; a condition that tells them apart may be missing. Identical values can stand only once. Activity calls are given as the source filed them. How the source made its calls: active means hit-call score of the fitted dose curve at least 0.9, where 1 is the maximum; inactive means score below 0.9.

Experiments:
[1] = BSK_hDFCGF_SRB: Viability Assessment in the BioMAP Diversity Plus: hDFCGF Assay (AID 2283061); conditions: primary human foreskin fibroblasts;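 further: cells exposed to compound for 24 h before the read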
How it was run: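 Primary human foreskin fibroblasts; 24 h post-dose; fixed 10% TCA, stained 0.1% SRB, A560 read; total protein as overt cytotoxicity measure; curves fit bidirectionally vs DMSO control.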

[2] = read-out: TIMP metallopeptidase inhibitor 1 (TIMP1), TIMP1 (gene 7076); test: BSK_hDFCGF_TIMP1: BioMAP Diversity Plus: hDFCGF Assay for TIMP metallopeptidase inhibitor 1 (TIMP1) Biomarker Activity (AID 2283062); conditions: primary human foreskin fibroblasts; actives raise or lower the signal
How it was run: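 ELISA readout of TIMP-1 from human dermal foreskin fibroblast cultures 24 h post-dosing. Curves were fitted in both directions against DMSO baseline, with SRB total-protein staining in parallel cultures as a cytotoxicity check.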

[3] = read-out: Monokine induced gamma interferon (MIG), CXCL9 (gene 4283); test: BSK_hDFCGF_MIG: BioMAP Diversity Plus: hDFCGF Assay for Monokine induced gamma interferon (MIG) Biomarker Activity (AID 2283063); conditions: primary human foreskin fibroblasts; actives raise or lower the signal
How it was run: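 Fibroblasts (human foreskin, primary) dosed, 24 h, MIG by ELISA; fit bidirectional vs DMSO.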

[4] = read-out: Matrix Metallopeptidase 1 (MMP1), MMP1 (gene 4312); test: BSK_hDFCGF_MMP1: BioMAP Diversity Plus: hDFCGF Assay for Matrix Metallopeptidase 1 (MMP1) Biomarker Activity (AID 2283064); conditions: primary human foreskin fibroblasts; actives raise or lower the signal
How it was run: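 hDFCGF primary fibroblasts (human foreskin); chemical added; 24 h; MMP1 by ELISA; bidirectional fit vs DMSO.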

[5] = read-out: Vascular cell adhesion molecule 1 (VCAM1), VCAM1 (gene 7412); test: BSK_hDFCGF_VCAM1: BioMAP Diversity Plus: hDFCGF Assay for Vascular cell adhesion molecule 1 (VCAM1) Biomarker Activity (AID 2283065); conditions: primary human foreskin fibroblasts; actives raise or lower the signal;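 on AC50: VCAM-1 protein level quantified by ELISA after 24 h chemical exposure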
How it was run: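 ELISA read-out of VCAM-1 on human skin fibroblasts, 24 h post-dose; gain or loss of signal fitted bidirectionally against DMSO baseline.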

[6] = read-out: Plasminogen activator inhibitor-1 (PAI1), SERPINE1 (gene 5054); test: BSK_hDFCGF_PAI1: BioMAP Diversity Plus: hDFCGF Assay for Plasminogen activator inhibitor-1 (PAI1) Biomarker Activity (AID 2283066); conditions: primary human foreskin fibroblasts; actives raise or lower the signal
How it was run: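 Human foreskin fibroblast primary cells, 24 h chemical exposure; PAI-1 measured by ELISA. Bidirectional fitting relative to DMSO; parallel cultures stained with SRB for total protein to flag overt cytotoxicity.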

[7] = read-out: Intercellular Adhesion Molecule 1 (ICAM1), ICAM1 (gene 3383); test: BSK_KF3CT_ICAM1: BioMAP Diversity Plus: KF3CT Assay for Intercellular Adhesion Molecule 1 (ICAM1) Biomarker Activity (AID 2283067); conditions: primary human keratinocytes with fibroblasts; actives raise or lower the signal
How it was run: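 ELISA readout of ICAM-1; KF3CT human skin co-culture (keratinocytes + foreskin fibroblasts), 24 h post-dose; gain/loss fit vs DMSO baseline.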

[8] = read-out: Interferon-gamma inducible Protein 10 (IP10), CXCL10 (gene 3627); test: BSK_KF3CT_IP10: BioMAP Diversity Plus: KF3CT Assay for Interferon-gamma inducible Protein 10 (IP10) Biomarker Activity (AID 2283068); conditions: primary human keratinocytes with fibroblasts; actives raise or lower the signal
How it was run: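 Signal is secreted/surface IP-10 by ELISA in a human primary skin co-culture of keratinocytes and foreskin fibroblasts, taken 24 h post-dosing; DMSO served as negative control.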

[9] = BSK_KF3CT_SRB: Viability Assessment in the BioMAP Diversity Plus: KF3CT Assay (AID 2283069); conditions: primary human keratinocytes with fibroblasts;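 further: total protein by sulforhodamine B staining as a cytotoxicity measure; read 24 h after compound addition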
How it was run: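 Keratinocytes co-cultured with foreskin fibroblasts (human primary); chemical added, 24 h; fix 10% TCA, stain 0.1% SRB, A560. Bidirectional fit vs DMSO.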

[10] = read-out: Interleukin-1 alpha (IL1a), IL1A (gene 3552); test: BSK_KF3CT_IL1a: BioMAP Diversity Plus: KF3CT Assay for Interleukin-1 alpha (IL1a) Biomarker Activity (AID 2283070); conditions: primary human keratinocytes with fibroblasts; actives raise or lower the signal
How it was run: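 Chemicals were dosed onto co-cultured human keratinocytes and foreskin fibroblasts, IL-1a was quantified by ELISA at 24 h, and activity was fitted in both directions relative to DMSO controls.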

[11] = read-out: TIMP metallopeptidase inhibitor 2 (TIMP2), TIMP2 (gene 7077); test: BSK_KF3CT_TIMP2: BioMAP Diversity Plus: KF3CT Assay for TIMP metallopeptidase inhibitor 2 (TIMP2) Biomarker Activity (AID 2283071); conditions: primary human keratinocytes with fibroblasts; actives raise or lower the signal
How it was run: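 Co-culture of human primary keratinocytes and foreskin fibroblasts, measured 24 h after chemical dosing. TIMP-2 quantified by ELISA and fitted in both directions relative to DMSO. Cytotoxicity checked in parallel cultures by SRB total-protein staining.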

[12] = read-out: Transforming growth factor beta 1 (TGFb1), TGFB1 (gene 7040); test: BSK_KF3CT_TGFb1: BioMAP Diversity Plus: KF3CT Assay for Transforming growth factor beta 1 (TGFb1) Biomarker Activity (AID 2283072); conditions: primary human keratinocytes with fibroblasts; actives raise or lower the signal
How it was run: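 Human keratinocyte/foreskin fibroblast co-culture; TGF-b1 measured by ELISA 24 h after dosing, fitted bidirectionally versus DMSO. Cytotoxicity checked in parallel cultures by total protein (SRB staining, 560 nm).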

[13] = read-out: Matrix Metallopeptidase 9 (MMP9), MMP9 (gene 4318); test: BSK_KF3CT_MMP9: BioMAP Diversity Plus: KF3CT Assay for Matrix Metallopeptidase 9 (MMP9) Biomarker Activity (AID 2283074); conditions: primary human keratinocytes with fibroblasts; actives raise or lower the signal;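 on AC50: MMP9 protein level quantified by ELISA in the co-culture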
How it was run: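 Human keratinocyte/foreskin fibroblast co-culture; compound added; 24 h; MMP-9 by ELISA; bidirectional fit vs DMSO baseline.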

[14] = read-out: urokinase plasminogen activator (uPA), PLAU (gene 5328); test: BSK_KF3CT_uPA: BioMAP Diversity Plus: KF3CT Assay for urokinase plasminogen activator (uPA) Biomarker Activity (AID 2283075); conditions: primary human keratinocytes with fibroblasts; actives raise or lower the signal
How it was run: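 ELISA readout of uPA, analyzed for signal gain or loss relative to DMSO, from a human primary keratinocyte–foreskin fibroblast co-culture measured 24 h after chemical treatment.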

[15] = read-out: CD40, CD40 (gene 958); test: BSK_LPS_CD40: BioMAP Diversity Plus: LPS Assay for CD40 Biomarker Activity (AID 2283076); conditions: primary human HUVEC with PBMC; actives raise or lower the signal
How it was run: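 ELISA readout of CD40 in HUVEC/PBMC co-culture (BSK_LPS system), 24 h post-dosing; bidirectional curve fit, DMSO baseline; parallel SRB total-protein staining for cytotoxicity.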

[16] = read-out: E-selectin (Homo sapiens) (UniProt P16581); test: BSK_LPS_Eselectin: BioMAP Diversity Plus: LPS Assay for Eselectin Biomarker Activity (AID 2283077); conditions: primary human HUVEC with PBMC; actives raise or lower the signal
How it was run: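 ELISA readout of E-selectin, 24 h post-dose, HUVEC + PBMC co-culture (LPS system). Gain or loss of signal vs DMSO baseline, bidirectional fit.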

[17] = read-out: Interleukin-8 (IL8), CXCL8 (gene 3576); test: BSK_LPS_IL8: BioMAP Diversity Plus: LPS Assay for Interleukin-8 (IL8) Biomarker Activity (AID 2283078); conditions: primary human HUVEC with PBMC; actives raise or lower the signal
How it was run: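 HUVEC + PBMC co-culture, LPS-activated; test chemicals dosed, IL-8 read by ELISA at 24 h. Bidirectional curve fit vs DMSO baseline (gain or loss of signal).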

[18] = BSK_LPS_SRB: Viability Assessment in the BioMAP Diversity Plus: LPS Assay (AID 2283079); conditions: primary human HUVEC with PBMC;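 further: total protein by sulforhodamine B absorbance as a cytotoxicity measure; measured one day after compound addition; fitted in both directions against DMSO so loss or gain of signal counts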
How it was run: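 HUVEC + PBMC co-culture, LPS-stimulated; compound 24 h. 10% TCA fix, 0.1% SRB stain, A560. Bidirectional fit vs DMSO.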

[19] = read-out: C-C motif chemokine 2 (Homo sapiens) (UniProt P13500); test: BSK_KF3CT_MCP1: BioMAP Diversity Plus: KF3CT Assay for Monocyte Chemoattractant Protein 1 (MCP1/CCL2) Biomarker Activity (AID 2283073); conditions: primary human keratinocytes with fibroblasts; actives raise or lower the signal
How it was run: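 KF3CT skin co-culture (keratinocytes/foreskin fibroblasts), 24 h post-dose; MCP-1 by ELISA; gain/loss of signal fit bidirectionally vs DMSO baseline.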

Measured: AC50

E-selectin (Homo sapiens), sequence (P16581 whole entry, looked up): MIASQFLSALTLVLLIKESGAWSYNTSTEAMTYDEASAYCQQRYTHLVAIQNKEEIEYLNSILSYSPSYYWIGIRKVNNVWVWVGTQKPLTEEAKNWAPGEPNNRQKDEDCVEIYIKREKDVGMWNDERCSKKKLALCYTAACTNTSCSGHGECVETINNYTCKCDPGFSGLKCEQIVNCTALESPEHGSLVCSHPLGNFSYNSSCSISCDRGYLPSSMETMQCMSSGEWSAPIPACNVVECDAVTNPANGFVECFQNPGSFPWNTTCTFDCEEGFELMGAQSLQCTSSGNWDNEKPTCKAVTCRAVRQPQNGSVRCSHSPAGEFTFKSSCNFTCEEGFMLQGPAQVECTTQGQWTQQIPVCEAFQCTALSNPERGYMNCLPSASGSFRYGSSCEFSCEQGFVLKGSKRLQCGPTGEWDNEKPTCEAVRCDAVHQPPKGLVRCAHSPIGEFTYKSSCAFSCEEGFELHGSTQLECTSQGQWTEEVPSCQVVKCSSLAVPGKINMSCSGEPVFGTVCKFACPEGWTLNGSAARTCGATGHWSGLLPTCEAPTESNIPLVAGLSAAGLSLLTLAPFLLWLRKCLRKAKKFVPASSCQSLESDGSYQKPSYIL

Cc1cc(CCC(=O)OCCOCCOCCOC(=O)CCc2cc(C)c(O)c(C(C)(C)C)c2)cc(C(C)(C)C)c1O
not listed: [19]
inactive: all other assays above

CN(C)C(=O)Nc1ccc(Oc2ccc(Cl)cc2)cc1
active: [6] 16 nM
not listed: [19]
inactive: all other assays above

CC1(C)C2=CCCC(C)(C)[C@]23CC[C@H]1C3
active: [1] 31.9 µM | [2] 31.2 µM | [5] 32.9 µM | [6] 32900 nM | [11] 30.2 µM | [12] 7.31 µM
not listed: [19]
inactive: all other assays above

CCCCCCC(CO)CCCC (configuration not stated)
inactive: [15] | [16] | [17] | [18]
active: [1] 30.8 µM and 31.4 µM | [2] 30.9 µM and 35.9 µM | [3] 34 µM and 30.5 µM | [4] 31.1 µM and 30.7 µM | [5] 32.5 µM and 36.7 µM | [6] 29.9 µM and 36.3 µM | [7] 32.9 µM and 37.4 µM | [8] 38.1 µM and 36.7 µM | [9] 35.6 µM and 36.1 µM | [10] 33.4 µM and 30.3 µM | [11] 35.1 µM and 35.2 µM | [19] 32.9 µM and 36.2 µM | [13] 35.1 µM and 36.4 µM | [14] 30.5 µM and 36.6 µM

c1ccc(Oc2ccccc2)cc1
active: [8] 34.6 µM | [10] 20 µM | [11] 30.8 µM | [12] 20 µM | [13] 20 µM | [14] 20 µM
not listed: [19]
inactive: all other assays above

CC1(C)CCC[C@]2(C)[C@H]3CCO[C@]3(C)CC[C@@H]12
inactive: [15] | [16] | [17] | [18]
active: [1] 33.8 µM and 36.4 µM | [2] 38.6 µM and 32.1 µM | [3] 34.5 µM and 36.6 µM | [4] 35 µM and 36 µM | [5] 38.1 µM and 33.9 µM | [6] 37.2 µM and 31.1 µM | [7] 37.1 µM and 38.1 µM | [8] 37.5 µM and 33.9 µM | [9] 33.4 µM and 36.8 µM | [10] 34.4 µM and 38.9 µM | [11] 33.1 µM and 33.9 µM | [13] 36.7 µM and 35.6 µM | [14] 36.6 µM and 37.8 µM
